Source: PubChem
Sampled rows, rich in hits. Any-hit rate of the full collection: about 3.4%.
HSF1 activator – HSF-1 activators, primary screen, NIH3T3-HGL cells, MG132 stress, luminescence, single point | hit rate 1.7% among 300,000 | activation, % at 9 µM | NIH3T3-HGL HSF-1 luciferase reporter, 8 h; 100% = twice DMSO control signal;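 active = mean replicate activation of at least 50% with a set share of replicates each reaching 50%; inconclusive = only one of those two conditions met; inactive = mean below 50% and too few replicates reaching it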
Vif imaging – HIV Vif self-association inhibitors, primary screen, imaging, HEK293T, single point; HEK293T cells, Vif self-association by quenched fluorescence, 24 h; inhibition, % at 7.49 µM; hit rate 0.35% among 340,000; in the data active = inhibition above about 50%, passing the limit was not always enough; inconclusive = no clear call, values can overlap the other calls; inactive = below about 31%
esBAF inh – Bmi1 luciferase reporter increase in mESCs, primary screen, esBAF inhibitor project, mouse ES cells, Bmi1 luciferase knock-in, single point; 24 h; 100% = twice the neutral-well signal; reporter increase, % at 12.5 µM; hit rate 2% among 350,000; in the data active = activation above about 40%; inconclusive = no clear call, values can overlap the other calls;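 also: a rise in the Bmi1 reporter signal indicates esBAF inhibition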
HSF1 inhib – HSF1 inhibitors in luciferase reporter cells, primary screen, cell-based, NIH3T3, luminescence | activity change, negative = inhibition, % at 7.5 µM (by protocol) | NIH3T3-HGL HSE-luciferase, MG132-induced, luminescence 8 h; active compounds read low | hit rate 0.77% among 300,000 | AID 2098, 2009;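 active = more than half of replicate wells show activity change below -50%, luminescence cut by over half; inconclusive = some wells, but at most half, below -50%; inactive = no replicate well below -50%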;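 also: luciferase reports HSF-1 transcriptional activity via heat shock element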
Large screens that a line does not name were inactive.

C=CCOc1ccc(/C=N/Nc2ccccn2)cc1OC	HSF1 activator 65.5, esBAF inh 64.1
CCOc1cc(Br)c(COc2ccc(C)nc2[N+](=O)[O-])cc1OCC	none
CCC(=O)N1[C@H](CO)[C@@H](c2ccc(C3=CCCCC3)cc2)[C@@H]1CN(C)C(C)=O	none (no result: HSF1 activator, Vif imaging, HSF1 inhib)
C[C@H](CO)N1C[C@H](C)[C@@H](CN(C)C(=O)CC2CC2)Oc2cc(C#C[C@@H](C)O)ccc2S1(=O)=O	none (no result: HSF1 activator, Vif imaging, HSF1 inhib)
CCn1c(O)c(/C=C/C=C/C=Nc2ccccc2)sc1=S	none (no result: esBAF inh)
O=C(CSc1ncccn1)NC(=O)Nc1ccc2c(c1)OCCO2	Vif imaging 60
CN(C)C(=O)C[C@H]1CC[C@H]2[C@@H](COC[C@@H](O)CN2Cc2nccs2)O1	none (no result: HSF1 activator, Vif imaging, HSF1 inhib)
O=C(NCC[C@H]1CC[C@@H](NC(=O)C2CCCC2)[C@H](CO)O1)c1cnccn1	none (no result: HSF1 activator, Vif imaging, HSF1 inhib)
CC(C)C(=O)NNC(=O)CSc1ncnc2c1cnn2-c1ccccc1Cl	none (no result: esBAF inh)
CCCN1C(=O)/C(=C\C=C2\N(CC)c3ccccc3C2(C)C)SC1=S	Vif imaging 167
Cn1ccnc1SCC(=O)Nc1cccc(C(F)(F)F)c1	none
CCCC(=O)Nc1ccc2c(c1)C(=O)N(C)C[C@H](OC)[C@@H](C)CN(Cc1ccncc1)[C@H](C)CO2	none (no result: HSF1 activator, Vif imaging, HSF1 inhib)
CCC(C)n1c(SCC(=O)NC(=O)Nc2ccc3c(c2)OCCO3)nc2ccccc2c1=O (configuration not stated)	HSF1 activator 54
CCCCCCCN(C(=O)CCl)c1cccc(C)c1	HSF1 inhib -93 (no result: esBAF inh)
CC1CCN(C(=O)CCCOc2cc(=O)n(C)c3ccccc23)CC1	HSF1 activator 74.9
COc1ccc(OCCCC(=O)Nc2ncn[nH]2)cc1	Vif imaging 51 (no result: esBAF inh)
Cc1csc(NC(=O)CSc2ncnc3ccccc23)n1	none
COc1ccc(CNC(=O)CN2C(=O)c3ccccc3C2=O)cc1	none
COC(=O)CSc1nc2cc(OC)ccc2cc1C#N	HSF1 activator 58
O=C(NCCSc1ccccc1)c1cccnc1	esBAF inh 58
C[C@H](NC(=O)C[C@H]1CC[C@H](NC(=O)Nc2ccc3c(c2)OCO3)[C@H](CO)O1)c1ccccc1	none (no result: HSF1 activator, Vif imaging, HSF1 inhib)
Cc1ccc(/C=C/C(=O)Nc2ccc(S(=O)(=O)Nc3cc(C)nc(C)n3)cc2)cc1	HSF1 activator 63.8
Cc1ccc(S(=O)(=O)Nc2ccc3c(c2)C(=O)N([C@@H](C)CO)C[C@H](C)[C@@H](CN(C)Cc2ccc(C(F)(F)F)cc2)OCCCC[C@@H](C)O3)cc1	none (no result: HSF1 activator, Vif imaging, HSF1 inhib)
COc1ccc(S(=O)(=O)Nc2ccc3c(c2)C(=O)N([C@@H](C)CO)C[C@H](C)[C@@H](CN(C)S(=O)(=O)c2ccc(F)cc2)O3)cc1	none (no result: HSF1 activator, Vif imaging, HSF1 inhib)
CC=Cc1ccc2n(c1=O)C[C@@H]1[C@@H](CO)[C@H](C(=O)N3CCc4ccccc4C3)[C@H]2N1CCC (mixture of isomers)	none (no result: HSF1 activator, Vif imaging, HSF1 inhib)
CC(Sc1nnnn1-c1ccccc1)C(=O)Nc1ccc(N2CCN(C)CC2)cc1 (configuration not stated)	none
O=C(O)c1ccc(N/N=C/c2ccc(C(F)(F)F)cc2)cc1	HSF1 inhib -66
c1ccc(-c2cc3nc(NCc4ccc5c(c4)OCO5)ccn3n2)cc1	esBAF inh 52 (no result: HSF1 activator, HSF1 inhib)
Clc1cc(Cl)c(OCc2nc(-c3ccccn3)no2)cc1Cl	HSF1 activator 110
Clc1ccccc1-c1nnc(-c2ccc3c(c2)OCO3)o1	HSF1 activator 95
COc1ccc(N=CC2=C(O)c3ccccc3C2=O)c(OC)c1	HSF1 inhib -73
CCC(=O)Nc1nc(N)n(-c2ccccc2)n1	none
O=C1c2ccccc2C(Nc2ccc3c(c2)OCCO3)N1c1ccccn1 (configuration not stated)	HSF1 inhib -70
O=C(N[C@H]1C=C[C@H](CC(=O)N2CCCCC2)O[C@H]1CO)c1cccc(F)c1	none (no result: HSF1 activator, Vif imaging, HSF1 inhib)
COC(=O)CSc1nc2ccc(C)cc2cc1C#N	HSF1 activator 80 (no result: esBAF inh)
Cc1cc(C)n(-c2ncccc2[N+](=O)[O-])n1	none
Cc1ccc(CS(=O)(=O)c2ncc(Cl)c(C(=O)Nc3nnc(C(C)C)s3)n2)cc1	HSF1 inhib -70.6
CCOC(=O)Cc1csc(NC(=O)NC2(C(F)(F)F)Oc3cc(Cl)c(Cl)cc3O2)n1	HSF1 inhib -56.9
COc1ccc(S(=O)(=O)N(C)C[C@H]2Oc3ccc(NC(=O)CCCN(C)C)cc3C(=O)N([C@@H](C)CO)C[C@@H]2C)cc1	none (no result: HSF1 activator, Vif imaging, HSF1 inhib)
CCN1CCSc2ccc(C(=O)NCc3cccc(Br)c3)cc21	HSF1 activator 121
CC(=O)Nc1ccc(C(=O)N/N=C/c2ccc(F)cc2)cc1	none (no result: esBAF inh)
COc1ccc(Cc2c(-c3ccc(F)cc3)nc3ccc(Cl)cn23)c(C)c1	esBAF inh 44 (no result: HSF1 activator, Vif imaging, HSF1 inhib)
CCCCCCCCCCCC(=O)c1c(O)cccc1O	HSF1 activator 51
Cc1cc(N(CCO)CCO)ccc1N=Nc1cc(F)ccc1F	esBAF inh 59.3
C[C@H]1CN([C@@H](C)CO)C(=O)c2cc(NC(=O)Nc3cccc4ccccc34)ccc2O[C@@H]1CN(C)S(=O)(=O)c1ccc(F)cc1	none (no result: HSF1 activator, Vif imaging, HSF1 inhib)
Cc1ccc(S(=O)(=O)Nc2ccc3c(c2)C(=O)N([C@@H](C)CO)C[C@@H](C)[C@@H](CN(C)C(=O)CCC(F)(F)F)OCCCC[C@@H](C)O3)cc1	none (no result: HSF1 activator, Vif imaging, HSF1 inhib)
CC1(C)Cc2c(C#N)c(SCCC#N)nc(N3CCOCC3)c2CO1	HSF1 inhib -61.3
O=C(O)C[C@@H]1CC[C@@H](NC(=O)Nc2cc(F)ccc2F)[C@@H](CO)O1	none (no result: HSF1 activator, Vif imaging, HSF1 inhib)
N#C/C(=C\c1ccc(Cl)cc1)c1nc2ccccc2o1	HSF1 activator 75 (no result: esBAF inh)
C[C@@H]1CN([C@@H](C)CO)C(=O)c2cc(-c3ccncc3)cnc2O[C@H]1CN(C)S(=O)(=O)c1ccccc1	none (no result: HSF1 activator, Vif imaging, HSF1 inhib)
COc1ccc(-c2nc3ccc([N+](=O)[O-])cc3[nH]2)cc1	HSF1 activator 54, Vif imaging inconclusive (no result: esBAF inh)
O=S(=O)(c1ccccc1F)N1C[C@@H]2[C@H](c3ccccc31)[C@H](CO)N2Cc1ccc2c(c1)OCO2	none (no result: HSF1 activator, Vif imaging, HSF1 inhib)
CO[C@@H]1CN(C)C(=O)c2cc(NS(=O)(=O)c3cccc(F)c3)ccc2OC[C@H](C)N(C(=O)Cc2cccnc2)C[C@H]1C	none (no result: HSF1 activator, Vif imaging, HSF1 inhib)
C[C@H]1CCCCO[C@@H](CN(C)Cc2ccncc2)[C@@H](C)CN([C@@H](C)CO)C(=O)c2cc(NC(=O)Nc3ccc4c(c3)OCO4)ccc2O1	esBAF inh 80 (no result: HSF1 activator, Vif imaging, HSF1 inhib)
